# Results taken from the supplement of paper PMC10849652.
# About 7,900 targets were measured; listed, in parts, are those with a hit and a random draw of the rest. About 0.6% of all pairs of compound and target were hits. A number with no mark means an inactive call.
# Tests used:
# Test in all cases: log2 fold change, soluble protein after heating vs DMSO (PISA); higher = thermal stabilisation; K562 cells, 10 uM, 30 min; active = over 0.2 and 3.5 SD of the protein, either way, in both replicates (recomputed)
# [1] = compound: CC[C@@H]1C(=O)N(C)c2cnc(Nc3ccc(C(=O)NC4CCN(C)CC4)cc3OC)nc2N1C1CCCC1
# How it was run: (§1)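 Aliquots of K562 cells (2×10^6 cells/mL) treated with 10 μM compound for 30 min were heated for 3 min over 48°C-58°C. After pooling and extraction in PBS with 0.5% NP-40 at 4°C, soluble protein from a 21,000xg, 90 min spin was quantified by TMTpro 16plex LC-MS/MS with channel sums equalised. Thermal stability is expressed against control samples, from duplicates, as a log2 fold change.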
# volasertib = compound: CC[C@@H]1C(=O)N(C)c2cnc(Nc3ccc(C(=O)N[C@H]4CC[C@H](N5CCN(CC6CC6)CC5)CC4)cc3OC)nc2N1C(C)C [volasertib]
# How it was run: as §1
# [2] = compound: CC[C@H](C)N1C=C(C2=C(C=C(C=C21)C3=CN=C(C=C3)N4CCNCC4)C(=O)NCC5=C(C=C(NC5=O)C)C)C
# How it was run: as §1
# epoxomicin = compound: CC[C@H](C)[C@@H](C(=O)N[C@@H]([C@@H](C)O)C(=O)N[C@@H](CC(C)C)C(=O)[C@]1(CO1)C)NC(=O)[C@H]([C@@H](C)CC)N(C)C(=O)C [epoxomicin]
# How it was run: as §1
# [3] = compound: CCn1c(C(=O)N(C2CC2)C2CC2)cc2c3c(ncn3C)c(Nc3cc(C)n(C)n3)nc21
# How it was run: as §1
# [4] = compound: CCn1cc(-c2ccnc3[nH]c(-c4cccc(CN(C)C)c4)cc23)c(-c2ccc(NC(=O)N(C)C)cc2)n1
# How it was run: as §1
# [5] = compound: CN(C)CC(=O)Nc1ccc2[nH]c(=O)c3ccccc3c2c1
# How it was run: as §1
# rosiglitazone = compound: CN(CCOC1=CC=C(C=C1)C[C@H]2C(=O)NC(=O)S2)C3=CC=CC=N3 (racemic) [rosiglitazone]
# How it was run: as §1
# [6] = compound: CN1C2=C(C3=C1C(=O)N(N=C3)CC4=CC(=CC=C4)N)SC(=C2)S(=O)C
# How it was run: as §1
# [7] = compound: CN1CCC(CNc2ccc3ncc(-c4cccc(OC(F)(F)F)c4)n3n2)CC1
# How it was run: as §1
# UniProt Q14139, sequence (Q14139 whole entry, looked up): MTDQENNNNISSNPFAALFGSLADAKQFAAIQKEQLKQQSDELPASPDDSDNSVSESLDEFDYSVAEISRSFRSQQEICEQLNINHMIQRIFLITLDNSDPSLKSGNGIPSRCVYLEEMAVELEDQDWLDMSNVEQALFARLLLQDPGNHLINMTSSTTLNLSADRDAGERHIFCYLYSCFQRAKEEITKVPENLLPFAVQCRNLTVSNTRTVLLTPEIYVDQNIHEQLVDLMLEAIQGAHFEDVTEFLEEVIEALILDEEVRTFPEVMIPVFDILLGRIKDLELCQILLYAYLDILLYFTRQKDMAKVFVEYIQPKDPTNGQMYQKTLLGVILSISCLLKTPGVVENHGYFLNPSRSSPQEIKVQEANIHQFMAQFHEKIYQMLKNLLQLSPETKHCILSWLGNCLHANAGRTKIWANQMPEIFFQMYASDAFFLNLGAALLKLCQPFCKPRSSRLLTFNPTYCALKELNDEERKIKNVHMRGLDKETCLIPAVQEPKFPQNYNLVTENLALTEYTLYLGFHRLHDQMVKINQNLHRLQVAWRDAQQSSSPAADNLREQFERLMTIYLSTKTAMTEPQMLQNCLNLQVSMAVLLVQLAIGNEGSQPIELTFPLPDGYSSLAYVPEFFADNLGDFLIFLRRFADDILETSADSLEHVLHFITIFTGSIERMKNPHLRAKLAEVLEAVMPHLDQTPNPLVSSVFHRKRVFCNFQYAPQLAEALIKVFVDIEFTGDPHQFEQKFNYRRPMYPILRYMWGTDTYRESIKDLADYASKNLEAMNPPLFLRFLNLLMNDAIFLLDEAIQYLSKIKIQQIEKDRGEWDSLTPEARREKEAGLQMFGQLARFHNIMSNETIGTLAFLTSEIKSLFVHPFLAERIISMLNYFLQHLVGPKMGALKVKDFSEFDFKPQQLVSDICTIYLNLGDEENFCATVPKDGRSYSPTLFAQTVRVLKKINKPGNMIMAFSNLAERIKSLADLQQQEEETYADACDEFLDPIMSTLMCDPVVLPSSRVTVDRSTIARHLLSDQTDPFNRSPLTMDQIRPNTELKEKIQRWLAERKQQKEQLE
# UniProt O43156, sequence (O43156 whole entry, looked up): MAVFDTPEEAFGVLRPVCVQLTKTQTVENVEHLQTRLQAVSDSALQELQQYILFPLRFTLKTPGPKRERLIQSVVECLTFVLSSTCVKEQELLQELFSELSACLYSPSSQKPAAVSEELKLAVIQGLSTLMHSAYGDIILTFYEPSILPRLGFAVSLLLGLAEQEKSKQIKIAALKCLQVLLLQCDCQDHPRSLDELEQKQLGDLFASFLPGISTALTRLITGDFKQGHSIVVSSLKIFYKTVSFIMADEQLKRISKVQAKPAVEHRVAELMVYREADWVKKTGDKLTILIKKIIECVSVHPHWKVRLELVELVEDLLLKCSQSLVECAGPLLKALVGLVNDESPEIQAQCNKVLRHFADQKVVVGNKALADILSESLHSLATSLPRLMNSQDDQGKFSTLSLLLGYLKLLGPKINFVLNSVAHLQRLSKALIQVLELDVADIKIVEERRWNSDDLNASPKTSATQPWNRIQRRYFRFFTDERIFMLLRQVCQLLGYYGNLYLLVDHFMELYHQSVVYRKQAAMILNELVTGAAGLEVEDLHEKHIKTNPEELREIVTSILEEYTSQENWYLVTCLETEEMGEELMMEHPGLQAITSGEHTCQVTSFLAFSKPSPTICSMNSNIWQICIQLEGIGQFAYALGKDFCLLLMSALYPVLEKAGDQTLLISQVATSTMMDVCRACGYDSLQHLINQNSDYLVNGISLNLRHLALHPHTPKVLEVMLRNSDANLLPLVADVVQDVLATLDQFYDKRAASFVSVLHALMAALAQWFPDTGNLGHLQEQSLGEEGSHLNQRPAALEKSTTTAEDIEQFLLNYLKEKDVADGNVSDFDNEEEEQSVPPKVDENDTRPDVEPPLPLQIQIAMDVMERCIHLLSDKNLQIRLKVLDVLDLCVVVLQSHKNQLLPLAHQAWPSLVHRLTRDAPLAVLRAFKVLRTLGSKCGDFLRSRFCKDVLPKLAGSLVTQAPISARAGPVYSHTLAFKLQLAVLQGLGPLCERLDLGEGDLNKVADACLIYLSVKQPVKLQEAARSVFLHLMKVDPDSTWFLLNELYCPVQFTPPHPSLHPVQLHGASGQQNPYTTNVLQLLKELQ
# UniProt O94874, sequence (O94874 whole entry, looked up): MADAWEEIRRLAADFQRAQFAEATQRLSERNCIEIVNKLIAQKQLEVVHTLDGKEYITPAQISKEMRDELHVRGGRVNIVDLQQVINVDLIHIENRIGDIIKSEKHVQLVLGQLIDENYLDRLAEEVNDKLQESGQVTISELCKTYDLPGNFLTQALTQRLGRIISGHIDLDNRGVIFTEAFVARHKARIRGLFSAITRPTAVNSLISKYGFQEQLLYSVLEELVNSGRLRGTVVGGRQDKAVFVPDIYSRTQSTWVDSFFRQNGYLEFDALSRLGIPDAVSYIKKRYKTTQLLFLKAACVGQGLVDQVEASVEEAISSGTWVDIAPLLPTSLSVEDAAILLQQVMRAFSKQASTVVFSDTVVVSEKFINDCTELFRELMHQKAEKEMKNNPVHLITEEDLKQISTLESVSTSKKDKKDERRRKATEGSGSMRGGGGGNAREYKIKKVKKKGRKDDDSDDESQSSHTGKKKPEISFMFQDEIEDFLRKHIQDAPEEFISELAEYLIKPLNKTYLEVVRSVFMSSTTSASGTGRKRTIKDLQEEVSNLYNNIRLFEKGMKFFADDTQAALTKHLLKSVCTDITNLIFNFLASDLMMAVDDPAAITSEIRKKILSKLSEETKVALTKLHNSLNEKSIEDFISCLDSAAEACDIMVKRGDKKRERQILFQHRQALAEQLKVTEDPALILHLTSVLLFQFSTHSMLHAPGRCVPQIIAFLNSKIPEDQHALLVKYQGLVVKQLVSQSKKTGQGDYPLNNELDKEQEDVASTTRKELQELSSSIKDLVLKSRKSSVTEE
# UniProt Q96QU8, sequence (Q96QU8 whole entry, looked up): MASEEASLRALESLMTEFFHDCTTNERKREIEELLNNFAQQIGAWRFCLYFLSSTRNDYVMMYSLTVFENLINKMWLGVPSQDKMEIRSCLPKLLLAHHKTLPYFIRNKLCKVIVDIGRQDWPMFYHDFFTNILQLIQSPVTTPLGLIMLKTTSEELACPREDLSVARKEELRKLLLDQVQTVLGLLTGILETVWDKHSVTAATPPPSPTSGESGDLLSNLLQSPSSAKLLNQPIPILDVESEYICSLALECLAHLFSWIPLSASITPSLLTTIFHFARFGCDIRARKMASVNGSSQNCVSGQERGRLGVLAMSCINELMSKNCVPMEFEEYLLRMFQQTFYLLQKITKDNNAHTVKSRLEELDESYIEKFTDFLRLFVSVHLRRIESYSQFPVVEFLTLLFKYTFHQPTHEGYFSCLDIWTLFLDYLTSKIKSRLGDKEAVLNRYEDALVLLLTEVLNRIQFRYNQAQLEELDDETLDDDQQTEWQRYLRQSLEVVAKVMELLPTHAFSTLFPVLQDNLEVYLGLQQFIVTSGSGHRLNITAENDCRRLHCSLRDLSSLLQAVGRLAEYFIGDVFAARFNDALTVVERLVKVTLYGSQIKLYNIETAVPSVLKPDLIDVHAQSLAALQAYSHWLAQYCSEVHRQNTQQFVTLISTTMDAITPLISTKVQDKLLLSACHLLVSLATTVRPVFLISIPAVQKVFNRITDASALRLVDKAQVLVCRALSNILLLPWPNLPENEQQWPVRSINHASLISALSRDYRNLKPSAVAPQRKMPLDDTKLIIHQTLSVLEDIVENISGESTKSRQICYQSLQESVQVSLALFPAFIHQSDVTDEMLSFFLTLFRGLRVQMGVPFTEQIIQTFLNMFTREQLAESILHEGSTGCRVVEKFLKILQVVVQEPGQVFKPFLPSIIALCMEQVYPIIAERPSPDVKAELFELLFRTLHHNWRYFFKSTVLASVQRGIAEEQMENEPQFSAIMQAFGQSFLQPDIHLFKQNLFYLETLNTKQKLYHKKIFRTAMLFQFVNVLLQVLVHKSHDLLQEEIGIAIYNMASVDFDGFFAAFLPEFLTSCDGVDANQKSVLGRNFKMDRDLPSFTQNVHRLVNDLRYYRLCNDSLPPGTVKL
# UniProt Q9P253, sequence (Q9P253 whole entry, looked up): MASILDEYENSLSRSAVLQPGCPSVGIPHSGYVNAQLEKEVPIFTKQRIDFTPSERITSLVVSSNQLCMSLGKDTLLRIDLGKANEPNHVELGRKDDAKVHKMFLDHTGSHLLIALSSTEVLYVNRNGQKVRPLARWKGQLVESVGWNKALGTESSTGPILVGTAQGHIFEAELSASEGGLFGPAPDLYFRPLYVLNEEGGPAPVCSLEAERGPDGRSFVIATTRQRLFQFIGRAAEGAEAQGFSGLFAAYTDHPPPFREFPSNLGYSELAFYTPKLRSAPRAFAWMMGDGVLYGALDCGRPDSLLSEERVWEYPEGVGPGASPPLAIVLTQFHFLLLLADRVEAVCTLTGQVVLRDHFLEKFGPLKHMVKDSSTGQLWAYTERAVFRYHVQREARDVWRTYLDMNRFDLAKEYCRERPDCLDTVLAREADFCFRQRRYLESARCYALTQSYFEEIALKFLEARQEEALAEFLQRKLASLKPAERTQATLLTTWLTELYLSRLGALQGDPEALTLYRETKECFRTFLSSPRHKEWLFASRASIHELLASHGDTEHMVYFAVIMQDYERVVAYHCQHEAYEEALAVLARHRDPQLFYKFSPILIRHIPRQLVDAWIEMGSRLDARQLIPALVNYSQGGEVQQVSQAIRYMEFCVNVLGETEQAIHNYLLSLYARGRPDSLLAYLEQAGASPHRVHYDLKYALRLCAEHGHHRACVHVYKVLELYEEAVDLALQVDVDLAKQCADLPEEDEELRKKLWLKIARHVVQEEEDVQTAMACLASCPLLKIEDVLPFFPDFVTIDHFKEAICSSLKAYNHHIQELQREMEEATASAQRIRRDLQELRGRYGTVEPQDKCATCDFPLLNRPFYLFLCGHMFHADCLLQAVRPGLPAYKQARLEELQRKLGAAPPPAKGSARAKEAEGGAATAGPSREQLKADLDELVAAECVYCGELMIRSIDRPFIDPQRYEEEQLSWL
Target,log2 fold change [1],log2 fold change (volasertib),log2 fold change [2],log2 fold change (epoxomicin),log2 fold change [3],log2 fold change [4],log2 fold change [5],log2 fold change (rosiglitazone),log2 fold change [6],log2 fold change [7]
TUBAL3 (UniProt A6NHL2),0.144,-0.497,-0.052,-0.11,-0.023,-0.013,-0.061,0.139,0.03,-0.067
UQCR10 (UniProt Q9UDW1),0.093,-0.102,-0.031,0.005,0.088,-0.112,0.008,0.017,-0.016,0.177
UBA6,-0.139,-0.189,0.057,0.029,-0.008,-0.031,0.033,0.016,0,0.001
TRMT10C (UniProt Q7L0Y3),-0.161,-0.416 (active),0.07,0.046,-0.064,-0.057,0.018,0.021,0.008,0.003
TMTC3 (UniProt Q6ZXV5),-0.074,-0.118,0.023,0.001,0.001,0.038,-0.045,0.03,-0.014,-0.034
VPS33A (UniProt Q96AX1),-0.224,-0.359 (active),0.043,0.039,-0.031,-0.004,0.059,0.062,0.035,-0.208
UBE2Q1 (UniProt Q7Z7E8),-0.087,-0.295 (active),0.015,-0.042,-0.075,-0.048,0.027,0.061,-0.007,-0.212
XPO6 (UniProt Q96QU8),-0.054,-0.536 (active),-0.017,-0.249,-0.011,0.174,0.065,0,0.018,-0.134
TMEM177 (UniProt Q53S58),-0.092,0.051,0.047,-0.052,0.002,0.048,0.219,0.035,-0.103,-0.075
TTI1 (UniProt O43156),-0.208,-0.431 (active),0.08,-0.024,-0.083,-0.038,0.048,0.04,0.134,-0.134
UTP14A (UniProt Q9BVJ6),0.092,0.176,0.028,-0.144,0.028,0.106,-0.136,-0.106,0.263,0.106
VPS18 (UniProt Q9P253),-0.22,-0.398 (active),0.086,-0.019,-0.009,-0.059,0.046,0.042,0.005,-0.231
TNPO2 (UniProt O14787),-0.176,-0.36 (active),0.106,0.029,-0.031,-0.027,0.111,0.068,0.016,0.06
TYW1 (UniProt Q9NV66),-0.02,-0.341 (active),0.052,0.03,-0.009,-0.002,0.031,0.036,0.014,0.088
UFL1 (UniProt O94874),-0.063,-0.351 (active),0.086,0.004,-0.06,-0.023,0.054,0.06,0.04,-0.089
TMEM161A (UniProt Q9NX61),0.033,-0.477 (active),-0.08,0.049,0.034,0.014,-0.009,0.088,-0.026,-0.265

Target,log2 fold change [1],log2 fold change (volasertib),log2 fold change [2],log2 fold change (epoxomicin),log2 fold change [3],log2 fold change [4],log2 fold change [5],log2 fold change (rosiglitazone),log2 fold change [6],log2 fold change [7]
TPM2 (UniProt P07951),-0.07,0.173,0.069,0.287,0.023,-0.04,-0.057,-0.024,-0.023,0.118
UTP4 (UniProt Q969X6),0.032,0.006,-0.017,-0.02,0.001,0.043,-0.036,-0.006,-0.061,0.233 (active)
TXNRD1 (UniProt Q16881),0.004,0.05,0.006,0.054,-0.032,-0.049,-0.003,0.067,-0.096,-0.006
TMEM70 (UniProt Q9BUB7),0.005,0.064,-0.017,0.001,0.257 (active),-0.055,0.001,0.021,-0.048,-0.288 (active)
TRAM1 (UniProt Q15629),-0.216,-0.161,0.031,0.008,-0.004,0.066,0.062,0.095,-0.001,-0.759 (active)
VRK1 (UniProt Q99986),-0.184,-0.159,0.102,0.169,-0.107,-0.06,0.135,0.105,-0.028,-0.03
XPNPEP3 (UniProt Q9NQH7),0.046,0.075,0.069,0.075,0.01,-0.076,-0.004,-0.002,-0.022,0.012
XPOT (UniProt O43592),-0.363 (active),-0.855 (active),0.04,-0.033,0,0.021,0.058,0.059,-0.028,-0.16
XRCC6 (UniProt P12956),-0.205,-0.515 (active),0.095,0.072,-0.032,0.008,0.071,0.07,-0.014,-0.172
TRAPPC8 (UniProt Q9Y2L5),-0.092,-0.287 (active),0.077,0.033,-0.023,-0.073,0.015,0.059,0.04,-0.099
WDR18 (UniProt Q9BV38),0.034,-0.1,0.022,0.016,0.039,-0.026,-0.017,0.007,0.018,-0.002
WDR62 isoform 4 (UniProt O43379),-0.02,-0.496 (active),0.04,0,0.006,0.007,-0.035,0.064,0.047,-0.161
USP24 (UniProt Q9UPU5),-0.04,-0.1,-0.047,0.073,-0.072,-0.062,0.055,-0.025,-0.123,0.137
UBE4A isoform 2 (UniProt Q14139),-0.126,-0.584 (active),0.123,0.087,-0.114,-0.055,0.053,0.05,0.159,-0.436 (active)
USP7 (UniProt Q93009),-0.045,-0.215,0.101,0.02,-0.12,-0.164,0.097,0.116,-0.005,-0.351 (active)
